This is a sample that favours compounds with a hit; in the whole collection about 8.7% have one here.
PostGolgi ctrl: inhibits growth of the yeast control strain. hit rate 5% among 98,000. inhibition, % at 10 µM. efflux-deficient yeast background strain, growth absorbance A615, 16 h
Smad3 FoxH1 inh: Smad3 (human) transcription factor binding inhibition | P84022 | inhibition, % at 25 µM | TR-FRET Smad3/Dy647-FoxH1 peptide binding, europium anti-His | AID 630 | hit rate 0.29% among 88,000;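 active = compounds that reduce the energy-transfer binding signal between the protein and its labelled peptide by more than half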
Cav32 inh: human Cav3.2 channel inhibition, primary screen; hit rate 4% among 100,000; B-score at 10 µM; O95180; Cav3.2-expressing cells, Fluo-4 calcium fluorescence FDSS; active compounds read low;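 active = single-dose well whose peak fluorescence ratio is a statistical outlier from its plate by either plate-standardised score or position-corrected B-score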
TNAP act DEA: activates human TNAP at intermediate phosphate acceptor concentration. 64,000 tested, under 10 active. activation factor at 20 µM. purified TNAP, CDP-star luminescence, 100 mM DEA, 30 min; active compounds read high; scale: 0 levamisole-inhibited, 1 vehicle-only enzyme;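 active = activation factor of at least 2 at 20 µM, relative to controls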
PostGolgi yeast: growth inhibition of a yeast mutant, post-Golgi transport screen; hit rate 0.9% among 98,000; post-Golgi transport phenotypic cell assay; inhibition, % at 10 µM;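 note: yeast cells grown in 1536-well plates; yeast grown about 18 h at 30C before absorbance read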
hDAT+cocaine: changed human dopamine transporter uptake under cocaine IC80. LLC-PK1 hDAT cells, [14C]-dopamine uptake with cocaine IC80; actives deviate in either direction. B-score at 10 µM. hit rate 1.3% among 110,000. AID 449768;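 active = Z score or B-score, a plate-position-corrected score, falls beyond the plate's 99.7% confidence bounds, in either direction; inactive = both scores lie inside the 99.7% bounds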
A number is an active result; i = inactive; nt = no result given. Cut-off read from the data, not from the text of the source, unless noted: active = inhibition above about 30%; inactive = the rest.

SMILES | PostGolgi ctrl | Smad3 FoxH1 inh | Cav32 inh | TNAP act DEA | PostGolgi yeast | hDAT+cocaine
CCCc1[nH]n(-c2nc3ccccc3s2)c(=O)c1C=NCC(C)C | i | i | i | nt | i | 4.4
COc1ccccc1NS(=O)(=O)c1cc(C(=O)N2CC(C)CC(C)C2)ccc1C (stereo not given) | 88 | nt | i | nt | 87 | i
Cn1cc(C(=O)c2ccc(Cl)cc2Cl)cc1C(=O)N/N=C(\N)COc1cccc(C(F)(F)F)c1 | i | i | -8.4 | nt | i | i
CCOC(=O)Cc1csc(NC(=O)c2cccc(N3C(=O)CCC3=O)c2)n1 | i | i | i | i | i | i
CCn1c(CNc2ccccc2Cl)nnc1SCC(=O)OC1CCCCC1 | i | i | -4.5 | i | i | i
CCCNC(=O)Cn1c(=O)oc2ccccc21 | i | i | i | nt | 39 | i
CCn1c(SCC(N)=O)nc2ccccc2c1=O | i | i | i | i | i | i
COc1cccc(-c2cc(C(F)(F)F)nc(NCc3ccco3)n2)c1 | 33 | i | i | i | i | i
O=C(CCS(=O)(=O)Cc1ccccc1)NCC1CCCO1 (stereo not given) | 34 | i | i | i | i | 2.1
COC(=O)Cc1cc(=O)[nH]c(Nc2nc3ccccc3o2)n1 | i | i | 3.5 | i | i | i
COc1ccc(Br)cc1C1N2CC3(C)CN1CC(C)(C2)C3=O (stereo not given) | 39 | i | i | i | i | i
CC1CN(S(=O)(=O)c2ccc(Cl)c(S(=O)(=O)N3CC(C)OC(C)C3)c2)CC(C)O1 (stereo not given) | i | i | i | i | i | i
O=C(OCC#CCSc1nnc(-c2ccncc2)o1)c1cccs1 | i | i | -4.28 | i | i | i
Brc1ccccc1-c1nnc(COc2ncnc3c2cnn3-c2ccccc2)o1 | 74.4 | nt | i | i | i | i
CC1=CC(C)(C)Nc2ccc(OC(=O)C(Cc3ccccc3)N3C(=O)c4ccccc4C3=O)cc21 (stereo not given) | i | nt | i | nt | i | i
Oc1c(-c2cc(-c3ccco3)[nH]n2)ccc2ccccc12 | i | i | i | i | i | i
Cc1ccc(OCc2nc(C#N)c(N3CCN(Cc4ccccc4)CC3)o2)cc1 | i | i | -5.89 | i | i | i
Cc1ccc(-c2csc3ncnc(SCC(=O)Nc4nnc(C)s4)c23)cc1 | 33.3 | nt | i | nt | i | i
CCCc1nnc(NC(=O)C(CC)OC(=O)c2cc(C)nc3ccccc23)s1 (stereo not given) | i | nt | -4.3 | nt | i | i
CCC(Oc1ccccc1)C(=O)Nc1nnc(C)s1 (stereo not given) | 31 | i | i | i | i | i
Fc1ccc(-c2cc(C(F)(F)F)nc(-n3cncn3)n2)cc1 | i | i | i | i | i | i
Cc1sc2ncnc(NCC3(N4CCOCC4)CCCCC3)c2c1C | 33 | i | i | nt | 32 | i
COc1ccc(-c2cc(C(F)(F)F)nc(NCc3ccco3)n2)cc1OC | i | i | i | i | i | i
O=C(NCC1OCCc2ccccc21)c1ccco1 (stereo not given) | i | i | i | i | i | i
CC(=O)Oc1ccc(NC(=O)CSc2ccccc2)cc1 | 37 | i | i | i | i | i
SMILES | PostGolgi ctrl | Smad3 FoxH1 inh | Cav32 inh | TNAP act DEA | PostGolgi yeast | hDAT+cocaine
Cc1cc(C)c(S(C)(=O)=O)c(Oc2cccc(Cl)c2)n1 | i | nt | nt | nt | 32 | i
CCCn1c(SCc2ccccc2)nc2c1c(=O)[nH]c(=O)n2C | 50 | i | i | i | i | i
Cc1c(NC(=O)/C=C/c2cn(-c3ccccc3)nc2-c2ccccc2)c(=O)n(-c2ccccc2)n1C | i | nt | -4.5 | nt | i | i
Cc1nnc(NC(=O)Oc2ccccc2)s1 | i | i | i | i | i | i
CCOCc1nnc(NC(=O)CSCc2ccccc2)s1 | i | i | i | i | i | i
CCOC(=O)c1cnn(-c2ccccc2)c1-n1cccc1C(=O)C(=O)Nc1ccccc1C(F)(F)F | i | nt | i | nt | i | i
Cc1ccc(NC(=O)NNC(=O)Cn2nc(-c3ccccc3)c(-c3ccccc3)c(C#N)c2=O)cc1 | i | nt | -7 | nt | i | i
Cc1ccc(S(=O)(=O)N2CCN(C3CCC(c4ccccc4)CC3)CC2)cc1 (stereo not given) | 95.5 | nt | nt | nt | 88.8 | nt
CCC(=O)N1C(C(=O)NCc2ccc(OC)cc2)CSC1c1ccc(OC)cc1 (stereo not given) | i | i | i | nt | i | i
COC(=O)Cn1c(C)c(C#N)c2ccccc21 | nt | i | i | nt | nt | i
Cc1sc(NC(=O)c2cccs2)c(C(N)=O)c1C | 37.0 | i | i | i | i | i
O=C(Oc1ccc(Cl)c2ccccc12)N1CCCCC1 | i | i | i | nt | i | i
CC(C)Oc1ccc(C2CC(=O)N(c3ccccc3)C2=O)cc1 (stereo not given) | i | i | i | nt | i | i
CCCCC1(C)OC(=O)C(=Cc2ccc(N(C)C)cc2)C(=O)O1 (stereo not given) | 31 | nt | i | nt | i | i
Cc1ccc(-c2cc(NC(=O)CSc3n[nH]c(N)n3)n(-c3ccccc3)n2)cc1 | i | i | i | nt | i | i
O=C1CC(c2c[nH]c3ccccc23)C(=O)N1c1ccccc1 (stereo not given) | nt | i | i | nt | nt | i
CN(CCO)C1=CC(=O)CC(C)(C)C1 | nt | i | i | nt | nt | i
COc1ccc(CCNC(=O)N2c3ccccc3Sc3ccccc32)cc1 | nt | nt | -5.9 | nt | nt | i
O=C(CS(=O)(=O)Cc1ccccc1)Nc1nc2c(s1)CCCC2 | i | i | i | i | i | i
Cc1cc2n(n1)C(c1ccccc1Cl)Nc1ccccc1-2 (stereo not given) | i | i | i | i | i | i
CCOc1ccc(C(=O)N(CN2CCCC2=O)c2ccc(C)cc2)cc1 | nt | i | i | i | nt | i
Cc1ccc2nsnc2c1S(=O)(=O)NCc1cccnc1 | i | i | i | i | i | i
COc1ccccc1NC(=O)COc1cccc(-n2cnnn2)c1 | i | i | i | i | i | i
CCOCCCNC(=S)NCCNc1nc2c(C)cccc2cc1C#N | i | nt | i | nt | i | i
CCSc1nc(O)c(C2OC(=O)c3c2ccc(OC)c3OC)c(=O)n1CC (stereo not given) | i | 84 | i | i | i | i
SMILES | PostGolgi ctrl | Smad3 FoxH1 inh | Cav32 inh | TNAP act DEA | PostGolgi yeast | hDAT+cocaine
Cc1cc2c3c(c1)C1(C(=O)N3C(C)(C)CC2C)C(C#N)=C(N)OC2=C1C(=O)CC(C)(C)C2 (stereo not given) | nt | i | i | nt | nt | i
COC(=O)c1ccc(NC(=O)Cn2cnc3c(nnn3-c3cccc(OC)c3)c2=O)cc1 | nt | nt | i | nt | nt | i
CC(Sc1nc(NCc2ccccc2)nc(N(C)C)n1)C(=O)Nc1ccccc1 (stereo not given) | i | nt | -3.4 | nt | i | i
O=C(O)c1ccc(NC(=S)NC(NC(=O)c2ccco2)C(Cl)(Cl)Cl)cc1 (stereo not given) | i | i | -4.05 | nt | i | i
CCOc1cc(CN2CCN(CCOCCO)CC2)ccc1OC | i | i | i | nt | i | -2.71
COc1ccc(C(=O)CSc2nnc(CNc3nc(-c4ccccc4)cs3)n2C)cc1 | i | i | -5.7 | i | i | i
COc1ccc(OC)c(NC(=O)c2c3c(nc4ccccc24)CCC3)c1 | i | nt | i | nt | i | i
Cc1nc(N2CCC(C)CC2)c2oc3ccccc3c2n1 | 30.0 | i | i | i | i | i

Assay outcomes as filed in PubChem.
